# Reference: PubChem BioAssay (NCATS)
# Results filed as inconclusive are left out. Activity calls are given as the source filed them. Calls come from the whole dose curve; as a rule, active = well fitted curve in the direction sought with a large enough effect; inconclusive = small, poorly fitted or top-dose-only effect, or another doubt; inactive = no such curve, though single readings can be large; an effect the other way counts as inactive or inconclusive.
# Experiments:
# [1] = Quantitative High-Throughput drug screen in 47 multiple myeloma cell lines against the NCATS MIPE library collection: FR4_PLB cell viability assay (AID 1918924; note: nearly all actives have a fitted effect of over 35% in size)
# Method in brief: (§1)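 Viability readout: CellTiter-Glo luminescence following 5 min room-temperature incubation with reagent. Prior exposure: 48 h, 37C, humidified 5% CO2, 500 cells per well.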
# [2] = Quantitative High-Throughput drug screen in 47 multiple myeloma cell lines against the NCATS MIPE library collection: Delta47_JCRB cell viability assay (AID 1918925; note: nearly all actives have a fitted effect of over 45% in size)
# Method in brief: (§2)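 CellTiter-Glo luminescence (ATP) after 48 h compound exposure, 37C/5% CO2; 500 cells/well; MIPE 4.0 approved/investigational drugs pinned in; DMSO = 100%, media only = 0% viability.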
# [3] = Quantitative High-Throughput drug screen in 47 multiple myeloma cell lines against the NCATS MIPE library collection: EJM_DSMZ cell viability assay (AID 1918926; note: nearly all actives have a fitted effect of over 30% in size)
# Method in brief: as §2
# [4] = Quantitative High-Throughput drug screen in 47 multiple myeloma cell lines against the NCATS MIPE library collection: AMO1_DSMZ cell viability assay (AID 1918927; note: nearly all actives have a fitted effect of over 30% in size)
# Method in brief: as §2
# [5] = Quantitative High-Throughput drug screen in 47 multiple myeloma cell lines against the NCATS MIPE library collection: ARD_JJKsccE7 cell viability assay (AID 1918929)
# Method in brief: as §2
# [6] = Quantitative High-Throughput drug screen in 47 multiple myeloma cell lines against the NCATS MIPE library collection: Karpas620_DSMZ cell viability assay (AID 1918959); note: nearly all actives have a fitted effect of over 30% in size
# Method in brief: as §1
# [7] = Quantitative High-Throughput drug screen in 47 multiple myeloma cell lines against the NCATS MIPE library collection: KMM1_JCRB cell viability assay (AID 1918960); note: nearly all actives have a fitted effect of over 30% in size
# Method in brief: (§3)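 Myeloma cells, 500 per well, were exposed to MIPE 4.0 drugs by pin transfer for 48 h at 37 °C, 5% CO2. Viability was read as ATP luminescence with CellTiter-Glo, normalised to DMSO-only (100%) and medium-only (0%) wells.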
# [8] = Quantitative High-Throughput drug screen in 47 multiple myeloma cell lines against the NCATS MIPE library collection: KHM11_PLB cell viability assay (AID 1918962); note: nearly all actives have a fitted effect of over 35% in size
# Method in brief: as §1
# [9] = Quantitative High-Throughput drug screen in 47 multiple myeloma cell lines against the NCATS MIPE library collection: JIM1_ECACC cell viability assay (AID 1918964)
# Method in brief: as §2
# [10] = Quantitative High-Throughput drug screen in 47 multiple myeloma cell lines against the NCATS MIPE library collection: INA6_PLB cell viability assay (AID 1918965; note: nearly all actives have a fitted effect of over 55% in size)
# Method in brief: (§4)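 Approved and investigational drugs from MIPE 4.0 were added by pin tool to 500 cells per well. After 48 hours at 37C, ATP-based CellTiter-Glo luminescence indicated remaining viability.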
# [11] = Quantitative High-Throughput drug screen in 47 multiple myeloma cell lines against the NCATS MIPE library collection: JJN3_DSMZ cell viability assay (AID 1918966; note: nearly all actives have a fitted effect of over 50% in size)
# Method in brief: as §2
# [12] = Quantitative High-Throughput drug screen in 47 multiple myeloma cell lines against the NCATS MIPE library collection: H1112_PLB cell viability assay (AID 1918967; note: nearly all actives have a fitted effect of over 30% in size)
# Method in brief: as §2
# [13] = Quantitative High-Throughput drug screen in 47 multiple myeloma cell lines against the NCATS MIPE library collection: Karpas25_ECACC cell viability assay (AID 1918968; note: nearly all actives have a fitted effect of over 35% in size)
# Method in brief: as §2
# [14] = Quantitative High-Throughput drug screen in 47 multiple myeloma cell lines against the NCATS MIPE library collection: KMS27_JCRB cell viability assay (AID 1918970); note: nearly all actives have a fitted effect of over 30% in size
# Method in brief: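 CellTiter-Glo luminescence after 48 h drug exposure at 37 °C; 500 cells/well, 1536-well format, pin-tool compound addition; DMSO = 100%, media-only = 0% viability.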
# [15] = Quantitative High-Throughput drug screen in 47 multiple myeloma cell lines against the NCATS MIPE library collection: KMS12BM_JCRB cell viability assay (AID 1918971); note: nearly all actives have a fitted effect of over 35% in size
# Method in brief: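 We plated 500 myeloma cells per well, pinned in MIPE 4.0 compounds, and incubated for 48 hours at 37C. ATP was then quantified with CellTiter-Glo, with DMSO and media-only wells defining 100% and 0%.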
# [16] = Quantitative High-Throughput drug screen in 47 multiple myeloma cell lines against the NCATS MIPE library collection: KMS12PE_JCRB cell viability assay (AID 1918972); note: nearly all actives have a fitted effect of over 30% in size
# Method in brief: as §4
# [17] = Quantitative High-Throughput drug screen in 47 multiple myeloma cell lines against the NCATS MIPE library collection: Karpas417_ECACC cell viability assay (AID 1918961); conditions: Karpas417 myeloma viability, CellTiter-Glo ATP luminescence, 48 h; viability (% of DMSO): at 45.8 µM (top of the series)
# Method in brief: as §4
# [18] = Quantitative High-Throughput drug screen in 47 multiple myeloma cell lines against the NCATS MIPE library collection: ARP1_JJKsccF8 cell viability assay (AID 1918928; note: nearly all actives have a fitted effect of over 40% in size)
# Method in brief: as §3
# [19] = Quantitative High-Throughput drug screen in 47 multiple myeloma cell lines against the NCATS MIPE library collection: JIM3_ECACC cell viability assay (AID 1918963; note: nearly all actives have a fitted effect of over 35% in size)
# Method in brief: as §1
# [20] = Quantitative High-Throughput drug screen in 47 multiple myeloma cell lines against the NCATS MIPE library collection: KMS20_JCRB cell viability assay (AID 1918973); note: nearly all actives have a fitted effect of over 45% in size
# Method in brief: as §2
# Potency is the fitted concentration of half-maximal effect.
SMILES,Potency [1],Potency [2],Potency [3],Potency [4],Potency [5],Potency [6],Potency [7],Potency [8],Potency [9],Potency [10],Potency [11],Potency [12],Potency [13],Potency [14],Potency [15],Potency [16],Potency [17],Potency [18],Potency [19],Potency [20]
C[C@@H]1COC(Nc2ccc3ncnc(Nc4ccc(OCc5nccs5)c(Cl)c4)c3c2)=N1,16.6 µM (active),2.64 µM (active),1.05 µM (active),4.69 µM (active),4.18 µM (active),14.8 µM (active),10.5 µM (active),16.6 µM (active),13.2 µM (active),4.69 µM (active),20.9 µM (active),1.32 µM (active),2.64 µM (active),9.35 µM (active),14.8 µM (active),16.6 µM (active),–,–,–,–
C[C@H]1C[C@@H]2[C@@H]([C@@H](O)C[C@@]3(C)[C@H]2CC[C@]3(O)C(=O)CO)[C@@]2(C)C=CC(=O)C=C12,inactive,inactive,inactive,inactive,–,inactive,–,inactive,inactive,–,inactive,–,0.105 µM (active),–,inactive,inactive,0.132 µM (active),–,–,–
COc1cccc2nc(-c3cccs3)nc(NN3C(=O)C=C(C)C3=O)c12,1.87 µM (active),0.0743 µM (active),0.296 µM (active),–,1.66 µM (active),0.743 µM (active),0.118 µM (active),0.0526 µM (active),0.105 µM (active),–,1.18 µM (active),1.18 µM (active),0.0264 µM (active),0.235 µM (active),0.105 µM (active),0.118 µM (active),0.0526 µM (active),0.0418 µM (active),0.148 µM (active),0.059 µM (active)
CNC(=O)c1cc(Oc2ccc(NC(=O)Nc3cc(C(C)(C)C)nn3-c3ccc4ncccc4c3)c(F)c2)ccn1,4.69 µM (active),5.9 µM (active),6.62 µM (active),–,9.35 µM (active),23.5 µM (active),16.6 µM (active),2.64 µM (active),–,3.32 µM (active),2.96 µM (active),4.18 µM (active),6.62 µM (active),23.5 µM (active),5.9 µM (active),16.6 µM (active),9.35 µM (active),8.33 µM (active),3.32 µM (active),5.9 µM (active)
CCN(CC)CCNC(=O)c1ccc2nc(-c3ccccc3)c(-c3ccc(CN4CCC(n5c(=O)[nH]c6ccccc65)CC4)cc3)nc2c1,14.8 µM (active),0.662 µM (active),18.7 µM (active),1.05 µM (active),2.64 µM (active),0.935 µM (active),1.66 µM (active),0.332 µM (active),0.833 µM (active),0.296 µM (active),20.9 µM (active),0.833 µM (active),0.332 µM (active),0.418 µM (active),16.6 µM (active),0.833 µM (active),1.05 µM (active),–,0.935 µM (active),0.296 µM (active)
COc1ccc(CC2SC(=O)NC2=O)cc1C(=O)NCc1ccc(C(F)(F)F)cc1 (centres undefined),inactive,inactive,inactive,inactive,–,–,–,inactive,–,–,inactive,inactive,5.9 µM (active),inactive,inactive,–,–,inactive,inactive,–
COC(=O)Nc1ccc(-c2nc(N3CCOCC3)c3cnn(C4CCN(Cc5cccnc5)CC4)c3n2)cc1,0.0469 µM (active),0.0935 µM (active),1.48 µM (active),inactive,–,inactive,–,0.059 µM (active),–,0.0469 µM (active),0.743 µM (active),26.4 µM (active),0.118 µM (active),inactive,1.05 µM (active),inactive,–,0.0743 µM (active),–,0.001 µM (active)
c1ccc2c(CCNc3ccc(Nc4ccncc4)cc3)c[nH]c2c1,inactive,18.7 µM (active),14.8 µM (active),1.48 µM (active),–,–,2.96 µM (active),–,–,–,20.9 µM (active),18.7 µM (active),20.9 µM (active),4.18 µM (active),13.2 µM (active),5.26 µM (active),–,–,16.6 µM (active),10.5 µM (active)
COc1cc2ncn(-c3cc(OCc4ccccc4C(F)(F)F)c(C(N)=O)s3)c2cc1OC,5.26 µM (active),7.43 µM (active),2.64 µM (active),0.743 µM (active),0.935 µM (active),0.235 µM (active),0.469 µM (active),18.7 µM (active),–,1.18 µM (active),16.6 µM (active),7.43 µM (active),13.2 µM (active),0.132 µM (active),0.833 µM (active),–,13.2 µM (active),–,0.469 µM (active),–
Cc1nc(Nc2n[nH]c3c2CN(C(=O)N[C@H](CN(C)C)c2ccccc2)C3(C)C)c2sccc2n1,0.833 µM (active),0.0332 µM (active),1.48 µM (active),0.0743 µM (active),–,2.64 µM (active),0.105 µM (active),0.0132 µM (active),–,0.0059 µM (active),4.18 µM (active),1.66 µM (active),0.526 µM (active),–,0.743 µM (active),–,–,0.469 µM (active),0.0469 µM (active),0.105 µM (active)
